# Measurements published in PubChem BioAssay (EPA / NIEHS).
# Where “and” joins values, the source holds several entries; their conditions need not be identical. Equal values may be shown once. Calls of active or inactive are those of the source. How the source made its calls: active means hit-call score of the fitted dose curve at least 0.9, where 1 is the maximum; inactive means score below 0.9.
# Experiment: BSK_BE3C_SRB: Viability Assessment in the BioMAP Diversity Plus: BE3C Assay (AID 2283028);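 on AC50: fitted both ways so AC50 may mark signal gain or loss versus DMSO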
# Settings: primary human bronchial epithelial cells
# Description: BSK_BE3C is a cell-based, multiplexed-readout assay that uses bronchial epithelial cell, a human lung primary cell, with measurements taken at 24 hours after chemical dosing in a 96-well plate.BSK_BE3C_SRB is an assay component measured in the BSK_BE3C assay. It measures 0.1% sulforhodamine related to cell death using Sulforhodamine staining technology.Data from the assay component BSK_BE3C_SRB was analyzed into 1 assay endpoint. This assay endpoint, BSK_BE3C_SRB, was analyzed with bidirectional fitting relative to DMSO as the negative control and baseline of activity. Using a type of viability reporter, gain or loss-of-signal activity can be used to understand changes in the signaling. Furthermore, this assay endpoint can be referred to as a primary readout, because this assay has produced multiple assay endpoints where this one serves a signaling function. To generalize the intended target to other relatable targets, this assay endpoint is annotated to the cell morphology intended target family, where the subfamily is cell conformation.
# The levels of cell surface (or secreted, indicated by the prefix "s") biomarker endpoints were measured by ELISA. Overt cytotoxicity to cells in confluent adherent cultures (all systems other than the BT system) was assessed by measuring total protein levels using sulforhodamine B (SRB) staining in parallel cultures at the time of biomarker measurements, indicated as SRB endpoints. For proliferation assays for adherent cell types, individual cell types are cultured at sub-confluence and relative cell numbers quantified by SRB staining at time points optimized for each system (48 h: 3C and CASM3C systems; 72 h: BT and HDF3CGF systems; 96 h: SAg system). SRB was performed by staining cells with 0.1% SRB after fixation with 10% TCA and reading wells at 560 nm.Viability and proliferation of PBMC (T cells) was quantified by Alamar Blue reduction for the SAg and BT systems. For PBMC viability (referred to as PBMC Cytotoxicity within the assay endpoint names), cells were plated (75,000/well in a 96-well plate) and then chemical samples added for 1 h before addition of activators, SEB and TSST-1 (20 ng/mL final concentration each). Cells were incubated for 90 h. Then, Alamar Blue (20 uL/well) (Invitrogen, Cat DAL1100) was added for 6 h, and the plates were read with a fluorescence microplate reader at 546/580 nm (excitation/emission). For PBMC proliferation, cells were plated and activated as above but incubated for only 16 h prior to addition of Alamar Blue. Plates were read after 6 h.
SMILES,AC50,outcome
O=C1C2(Cl)C3(Cl)C4(Cl)C(Cl)(Cl)C5(Cl)C3(Cl)C1(Cl)C5(Cl)C24Cl (stereo not given),5.75 µM (active),–
CC(=O)C(Cl)C(=O)N(C)C (stereo not given),–,inactive
COC(=O)Cc1ccccc1,–,inactive
CCCCCCCCC(=O)NCc1ccc(O)c(OC)c1,–,inactive
CN(C)N=O,–,inactive
BrCCBr,–,inactive
CC(=O)[O][Hg][c]1ccccc1,1.88 µM (active),–
C=C(C)C(=O)[O][Sn]([CH2]CCC)([CH2]CCC)[CH2]CCC,0.148 µM (active),–
NC(=S)Nc1ccccc1,–,inactive
O=C(O)C(Cl)(Cl)Cl,–,inactive
CCOP(=S)(OCC)Oc1ccc(S(C)=O)cc1 (stereo not given),–,inactive
CC(C)(OO)c1ccccc1,–,inactive
COC[C@H](C)N(C(=O)CCl)c1c(C)csc1C,–,inactive
O=c1[nH]c(=O)[nH]c(=O)[nH]1,–,inactive
CC(=O)OC(c1ccccc1)C(Cl)(Cl)Cl (stereo not given),–,inactive
CCSC(C)CC1CC(=O)C(C(CC)=NOC/C=C/Cl)=C(O)C1 (stereo not given),–,inactive
COP(=S)(OC)Oc1cc(Cl)c(Cl)cc1Cl,–,inactive
O=[N+]([O-])c1ccc(O)c([N+](=O)[O-])c1,–,inactive
NC(=O)O,–,inactive
OCc1ccco1,–,inactive

SMILES,AC50,outcome
CCC(=O)C(CC(C)N(C)C)(c1ccccc1)c1ccccc1 (stereo not given),–,inactive
O=C(Nc1ccc2[nH]ccc2c1)c1cc2cc(F)ccc2n1Cc1cccc(F)c1,6.76 µM (active),–
CC1(C)Cc2cccc(O)c2O1,–,inactive
ClC1(Cl)C2(Cl)C3(Cl)C4(Cl)C(Cl)(Cl)C5(Cl)C3(Cl)C1(Cl)C5(Cl)C24Cl (stereo not given),–,inactive
Oc1c(I)cc(I)cc1I,–,inactive
O=C(O)CCC(F)(C(F)(F)F)C(F)(F)F,–,inactive
CC(C)c1ccc(CO)cc1,–,inactive
O=[N+]([O-])c1ccc2c3c(cccc13)CC2,–,inactive
Cc1ccccc1N,–,inactive
C[C@]12CCC(=O)C[C@@H]1CC[C@@H]1[C@@H]2CC[C@]2(C)[C@@H](O)CC[C@@H]12,–,inactive
Oc1ccc(-c2ccccc2)cc1,–,inactive
COP(=S)(OC)Oc1ccc(S(=O)(=O)N(C)C)cc1,–,inactive
Oc1cccc2cccnc12,4.3 µM (active),–
CCCCCCCCc1ccc(O)cc1,34.9 µM (active),–
CC(C)(C)CC(C)(C)c1ccc(O)cc1,13.3 µM (active),–
ClC(Cl)=C(Cl)C(Cl)=C(Cl)Cl,31.2 µM (active),–
ClC1=C(Cl)[C@]2(Cl)[C@H]3[C@H]([C@H]4C=C[C@H]3C4)[C@@]1(Cl)C2(Cl)Cl,–,inactive
O=C(O)C(F)(F)C(F)(F)C(F)(F)C(F)(F)C(F)(F)C(F)(F)C(F)(F)C(F)(F)C(F)(F)C(F)(F)F,25.5 µM (active) and 2.72 µM (active) and 4.77 µM (active),–
Cn1sc(Cl)cc1=O,–,inactive
COC(=O)c1sccc1S(=O)(=O)NC(=O)Nc1nc(C)nc(OC)n1,–,inactive
